Records with an inconclusive call do not appear. Where a call stands in place of a potency, no number is given. The source made the active and inactive calls. Calls come from the whole dose curve; tested in HEK293 reporter line.
assay: qHTS for Inhibitors of the Functional Ribonucleoprotein Complex (vRNP) of Lassa (LASV) Arenavirus: Viability assay - alamar blue signal for LASV Primary Screen (AID 1347083); conditions: cell viability, alamar blue fluorescence (LASV minigenome counter-screen); series mostly up to 57.5 µM; note: nearly all actives have a fitted effect of over 80% in size
Potency is the fitted concentration of half-maximal effect.

**Q.** For `CCNC(=O)Nc1ccc(Oc2ncnc(N)c2C=NOC)cc1Cl`, which Potency is on record?
**A.** The Potency was “inactive”.

**Q.** Which Potency does the source give for `Clc1cccc(-n2nnnc2NCc2ccccc2Oc2ccccn2)c1Cl` here?
**A.** Its Potency is “inactive”.

**Q.** Which Potency does the source give for `COC(=O)N[C@H](C(=O)N1CCC[C@@H]1c1ncc(-c2ccc(-c3ccc(-c4cnc([C@@H]5CCCN5C(=O)[C@@H](NC(=O)OC)C(C)C)[nH]4)cc3)cc2)[nH]1)C(C)C` here?
**A.** The Potency was “inactive”.

**Q.** For `COc1cc([C@H]2Oc3cc([C@H]4Oc5cc(O)cc(O)c5C(=O)[C@H]4O)ccc3O[C@H]2CO)ccc1O`, which Potency is on record?
**A.** The Potency was “inactive”.

**Q.** With `COc1ccc(-c2coc3cc(O)ccc3c2=O)cc1` as the molecule, how does the Potency read?
**A.** The Potency was “inactive”.

**Q.** With `CON=C(C(=O)N[C@@H]1C(=O)N2C(C(=O)OCOC(=O)C(C)(C)C)=C(C=Cc3scnc3C)CS[C@H]12)c1csc(N)n1` as the molecule, how does the Potency read?
**A.** Its Potency is “inactive”.

**Q.** Which Potency does the source give for `CCNC(=O)Nc1ccc2ncc(Nc3ccc(C)cc3)nc2n1` here?
**A.** Its Potency is 2.17 µM (active).

**Q.** For `CN(C)c1ccccc1CN1CCCN(Cc2ccccc2N(C)C)C1c1ccncc1`, which Potency is on record?
**A.** The Potency was “inactive”.

**Q.** For `O=C(C[C@@H]1CC=CCCC(=O)O[C@H](c2ccccc2)CNC1=O)NCc1ccc(Cl)cc1`, which Potency is on record?
**A.** The Potency was “inactive”.

**Q.** With `COC1CCC(C(=O)c2ccc3nc4c(cc3c2)CCCO4)CC1` (stereo not given) as the molecule, how does the Potency read?
**A.** Its Potency is “inactive”.

**Q.** For `CN(C1CCc2c(c3ccccc3n2CC(=O)O)C1)S(=O)(=O)c1ccc(F)cc1` (stereo not given), which Potency is on record?
**A.** The Potency was “inactive”.

**Q.** With `CNC[C@@H](O)[C@@H](O)[C@H](O)[C@H](O)CO` as the molecule, how does the Potency read?
**A.** The Potency was “inactive”.

**Q.** With `CC(=O)O[C@]1(C(C)=O)CC[C@H]2[C@@H]3C=C(C)C4=CC(=O)CC[C@]4(C)[C@@H]3CC[C@@]21C` as the molecule, how does the Potency read?
**A.** The Potency was “inactive”.

**Q.** For `O=C1Nc2ccc(I)cc2C1=Cc1cc(Br)c(O)c(Br)c1`, which Potency is on record?
**A.** The Potency was “inactive”.

**Q.** For `CN(C)CCC=C1c2ccccc2COc2ccc(CC(=O)O)cc21`, which Potency is on record?
**A.** Its Potency is “inactive”.

Reference: PubChem BioAssay (NCATS)
